Data taken from the supplement of paper PMC7411640.
Where a name gives a salt, the structure may show the parent alone.

Test system: MDA-MB-468
Assay: phospho-S6 immunofluorescence (DAPI-normalised), per-plate z-score; higher = higher phospho-S6 signal (less pathway suppression)
Settings: co-treatment: vehicle; 24 h
Method: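 GPCR-targeted compound library (MedChemExpress HY-L006) tested on MDA-MB-468 PTEN-null TNBC cells in 384-well plates at 0.1, 1 or 10 uM, combined with vehicle, GDC0941 450 nM or lapatinib 1 uM, for 24 h. Phospho-S6 (S240/244) immunofluorescence normalised to DAPI and expressed as a per-plate z-score; values are the mean of biological triplicates.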

SMILES	phospho-S6 immunofluorescence (z-score)
Nc1nc(CC(=O)Nc2ccc(CCNC[C@H](O)c3ccccc3)cc2)cs1 [Mirabegron] (compound 10 µM)	0.56
N#Cc1ccc2[nH]cc(CCCCN3CCN(c4ccc5oc(C(N)=O)cc5c4)CC3)c2c1 [Vilazodone] (compound 10 µM)	1.24
CC(C)(C(=O)O)c1ccc(C(O)CCCN2CCC(C(O)(c3ccccc3)c3ccccc3)CC2)cc1 (stereo not given) [Fexofenadine (hydrochloride)] (compound 10 µM)	-0.42
O=C(O[C@@H]1C[C@@H]2C[C@H]3C[C@H](C1)N2CC3=O)c1c[nH]c2ccccc12 [Dolasetron (Mesylate hydrate)] (compound 10 µM)	0.62
Nc1nc2c(cnn2CCc2ccccc2)c2nc(-c3ccco3)nn12 (compound 10 µM)	3.1
COc1ccc2cccc(CCNC(C)=O)c2c1 [Agomelatine] (compound 10 µM)	0.35
OC[C@H]1O[C@@H](n2cnc3c(N[C@@H]4CCc5ccccc54)ncnc32)[C@H](O)[C@@H]1O (compound 10 µM)	1.18
COc1ccc2[nH]cc(CCNC(C)=O)c2c1 [Melatonin] (compound 10 µM)	-0.21
Cc1ccc(F)cc1C(=O)Nc1ccc(C(=O)N2Cc3cccn3Cc3ccccc32)c(Cl)c1 [Lixivaptan] (compound 10 µM)	0.62
CCCCC(C)(O)C/C=C/[C@H]1[C@H](O)CC(=O)[C@@H]1CCCCCCC(=O)OC (mixture of isomers) [Misoprostol] (compound 10 µM)	1.59
